Source: PubChem BioAssay (National Center for Advancing Translational Sciences (NCATS))
KB-3-1 cytotox: kills parental KB-3-1 adenocarcinoma cells; KB-3-1 viability, CellTiter-Glo ATP luminescence, 72 h; Potency, µM (titrated, usually from 46.1 µM), actives largely listed as cytotoxic; 400,000 tested, 1.4% active; AID 1347075; also: potency is read from the fitted curve at half-maximal effect; % is scaled to controls: 0 for no effect and ±100 for the full control effect; nearly all actives have a fitted effect of over 60% in size
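Multi-concentration cytotoxicity screen in KB-3-1 cells grown in DMEM lacking phenol red with 10% FBS. After 72 h at 37 °C with compound, ATP-dependent luminescence was recorded.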
MCF10A rereplic: DNA re-replication induction in MCF 10a cells | MCF 10A DNA re-replication, Hoechst nuclear intensity, 48 h | Potency, µM (highest dose often 46.1 µM), for the others: top-dose activity, positive = re-replication, most hits filed as activators | 350,000 tested, 2.9% active | AID 624296; also: potency is read from the fitted curve at half-maximal effect; % of control where 0% means no effect; nearly all actives have a fitted effect of over 50% in size
IL1B secr inh: inflammasome signaling inhibition, IL-1 beta readout; AID 743279; THP-1 LPS/ATP IL-1B secretion, AlphaLISA, 16 h; active compounds read low; 360,000 tested, 4.7% active; activity change, % at 57.5 µM; in the data active = activity change below about -50%; inconclusive = mostly about -30% to -49%; also: % is scaled to controls: 0 for no effect and ±100 for the full control effect
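Secreted IL-1B measured by AlphaLISA bead assay after 16 h compound exposure of THP-1 cells; compounds (final up to 57.5 uM) added 1 h before LPS (250 ng/mL) and ATP (1.25 mM) stimulation; lower signal means less secretion.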
KB-V1 MDR tox: KB-V1 MDR subline cytotoxicity; Potency, µM (titrated, usually from 46.1 µM), most hits filed as cytotoxic; 400,000 tested, 3.4% active; KB-V1 MDR cells viability, CellTiter-Glo, 72 h; AID 1347076; also: potency is read from the fitted curve at half-maximal effect; % is scaled to controls: 0 for no effect and ±100 for the full control effect; nearly all actives have a fitted effect of over 60% in size
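Cells of the MDR subline KB-V1 are plated, dosed with compound at multiple concentrations, and incubated 72 h at 37 degrees C; CellTiter-Glo is then added and luminescence read after 10 min.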
SW480 rerep: induces DNA re-replication in SW480 colon adenocarcinoma cells | AID 624297 | 340,000 tested, 1.8% active | Potency, µM (top dose mostly 46.1 µM), inactives show at the top dose re-replication activation, most hits filed as activators | SW480 DNA re-replication, Hoechst DNA content imaging, 48 h; also: potency is read from the fitted curve at half-maximal effect; % of control where 0% means no effect; nearly all actives have a fitted effect of over 55% in size
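Cells (250 per well) received 23 nL compound or DMSO by pin tool and were kept 48 hr at 37 C, 5% CO2. Nuclei were then stained with Hoechst for 40 min and scanned for DNA content.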
* = called active by the depositor; i = inactive; ? = inconclusive; · = no result given; ! = not active in a repeat; [ ] = dose if it differs, or a comment. A selection: hits, their analogues and other compounds. The true share with any hit is near 9.9%. Unless noted, calls follow the shape of the dose curve; as a rule, active = well fitted curve in the direction sought with a large enough effect; inconclusive = small, poorly fitted or top-dose-only effect, or another doubt; inactive = no such curve, though single readings can be large; an effect the other way counts as inactive or inconclusive.

SMILES | KB-3-1 cytotox | MCF10A rereplic | IL1B secr inh | KB-V1 MDR tox | SW480 rerep
Cc1ccc(C(O)c2ncc(-c3cccc(C(F)(F)F)c3)[nH]2)c(C)c1 (stereo not drawn) | i | · | -23 | i | ·
CCOc1ccc(NC(=O)CN(C)C(=O)C2CCN(C(=O)Nc3ccccc3)CC2)cc1OCC | i | 5% | -13 | i | -5%
Cc1cc(C(C)(C)C)cc(C)c1Cn1c2[n+](c3ccc(C(F)(F)F)cc31)CCCCC2 | ? | ? | -108* | i | -10%
CCCS(=O)(=O)NC(=O)C1(C)CCN(C(=O)c2cc(C)nn2C(C)(C)C)C1 (stereo not drawn) | i | · | 26 | i | ·
CCN1C(=O)[C@H]2[C@@H](c3ccc(-c4cccc(Cl)c4)c(OC)c3)N[C@@](CC(C)C)(C(=O)OC)[C@H]2C1=O | ? | 5.8µM* | -61* | i | ?
CCC1CCCCN1C(=O)CSc1nc2c([nH]c3ccccc32)c(=O)n1-c1cccc(OC)c1 (stereo not drawn) | ? | · | · | i | ·
Cc1cccc(CCN(C(=O)c2csnn2)C(C(=O)NC2CCCC2)c2ccco2)c1 (stereo not drawn) | i | -3% | -85* | i | 14%
CCCCN1C(=O)C(C(=O)OCc2ccccc2)CC2=C1CCCC2=O (stereo not drawn) | i | ? | 30 | i | ?
CCN(CC)C(=O)Oc1ccc2c(=O)c(-c3ccccc3)coc2c1 | i | -15% | -54* | 21µM* | 6%
Cc1cccc(N=C2Sc3nc4c(C)c(C)ccc4cc3CN2CCN2CCOCC2)c1 | i | 12µM* | -59* | i | 1%
CCCC[n+]1c(/C=C/c2c(OC)cc(OC)cc2OC)ccc2ccccc21 | i | · | · | i | ·
CC1CCN(C(=O)Nc2ccc3nc(-c4ccco4)c(-c4ccco4)nc3c2)CC1 | i | · | · | ? | ·
Cc1cccc(NC(=O)CN(C)CC(=O)NC(c2ccccc2)c2ccccc2)c1C | i | 0% | -28 | 3.3µM* | -3%
CCN(CC)CCNC(=S)Nc1ccc2nc(N3CCOCC3)cc(C)c2c1 | i | 22% | ? | i | 8%
CC1CCN(c2nc3ccc(C(=O)NCCCN4CCCCC4C)cc3s2)CC1 (stereo not drawn) | i | 26% | ? | i | 21µM*
CN(C1CCCCC1)S(=O)(=O)c1ccc(S(=O)(=O)N(CC(=O)Nc2ccccc2)C2CC2)cc1 | i | 13% | 15 | i | 3.7µM*
CC(c1ccccc1)N1CC(C(=O)N2CCCC(C(N)=O)C2)CC1=O (stereo not drawn) | i | -8% | 1 | i | -9%
COc1cccc(C(NC(C)=O)c2nc(-c3ccccc3)cs2)c1 (stereo not drawn) | i | · | -15 | i | ·
CCOC(=O)C1=C(COC(=O)C2(C)CC2(Cl)Cl)NC(=O)NC1c1ccccc1 (stereo not drawn) | i | 3% | 0 | i | -80%
Cc1cccc(NC(=O)CN(C)C(C)C(=O)Nc2ccc(S(=O)(=O)N3CCCC3)cc2)c1C (stereo not drawn) | i | 4% | -2 | ? | 10%
COc1ccc(-c2c(C)nn3c(-c4ccccc4)cc(-c4ccccc4)nc23)cc1 | i | · | · | i | ·
COc1cc([N+](=O)[O-])ccc1NC(=O)NCCCN1CCCC1=O | i | 0% | -18 | i | -7%
NC(=O)N/N=C/c1c(Sc2nnnn2-c2ccccc2)nc2ccccn2c1=O | ? | 15µM* | -68* | i | 7.3µM*
Cc1ccc(S(=O)(=O)N2CCN(CC(=O)NC3CCCc4ccccc43)CC2)cc1C (stereo not drawn) | ? | 19% | -54*! | ? | ?
CC(C)(C)C1CCc2c(sc3ncn(N)c(=N)c23)C1 (stereo not drawn) | ? | ? | -75* | i | ?
SMILES | KB-3-1 cytotox | MCF10A rereplic | IL1B secr inh | KB-V1 MDR tox | SW480 rerep
CCCCc1ccc(/C(C)=N/Nc2cc(N3CCOCC3)nc(C)n2)cc1 | i | 21µM* | -9 | ? | ?
Cc1[nH]c2ccccc2c1-c1csc(N)n1 | i | -13% | -13 | i | -3%
CCOc1ccc(N=c2scc(-c3ccccc3)n2CCO)cc1 | i | -5% | -66* | ? | 1%
Cc1cc(-c2cc(C)c(N)cc2C)c(C)cc1N | i | 127% | 23 | i | 18µM*
CCOC(=O)c1c(C)n(C)c2ccc(OC)c(NC(=O)CCN3CCSCC3)c12 | i | 13% | 29 | 13µM* | 2%
O=C(c1ccco1)N(Cc1ccco1)c1ccc(O)cc1 | i | 2% | -106* | i | -4%
O=C(Nc1cccc(NC(=O)c2cccs2)c1)c1ccc2c(c1)OCCO2 | i | 1% | -9 | i | -1%
O=C(CCc1ccccc1)N1CCN(c2ccc([N+](=O)[O-])cc2)CC1 | i | 3% | -13 | i | -5%
Clc1cncc(Cl)c1N/N=C/c1ccncc1 | i | 17% | -95* | ? | -3%
COCCCNC(=S)N/N=C/c1ccc(N(C)C)cc1Cl | i | ? | -2 | i | 29µM*
COc1ccccc1NC(=O)CNC(c1ccccc1)c1ccccc1 | i | ? | 7 | i | 7%
Cc1cc(C)c(C)c(OC(=O)c2sc(Cl)nc2C)c1 | i | ? | -104* | i | ?
CCN(CC)CCN(C(=O)CCS(=O)(=O)c1ccccc1)c1nc2cc(C)cc(C)c2s1 | i | 21% | -102* | i | 30%
COc1ccc(CCNC(=O)CCCCCn2c(SCC(N)=O)nc3cc4c(cc3c2=O)OCO4)cc1OC | ? | 1% | -15 | i | -4%
CCO[C@@H]1OC(C(=O)N2CCN(Cc3ccc4c(c3)OCO4)CC2)=C[C@H](c2ccc(C(F)(F)F)cc2)[C@H]1CCCO | ? | -1% | -60* | 26µM* | -13%
COc1cccc(CC2(CO)CCCN(C/C=C/c3ccccc3OC)C2)c1 (stereo not drawn) | i | 8% | -5 | i | 12%
COc1cc(OC)cc(-c2nc(-c3ccc4c(c3)[nH]c(=O)n4C)no2)c1 | i | · | · | i | ·
COc1ccc(OC)c(/C=C/c2ccnc3ccccc23)c1 | ? | 5.2µM* | -76* | 5.2µM* | 12µM*
C=CCn1c(SCC(=O)Nc2ccccc2C)nc(O)cc1=O | i | 7% | -6 | i | -10%
COc1ccc(CCN(Cc2nc3ccccc3c(=O)[nH]2)C(=O)c2ccco2)cc1 | i | 10% | 3 | 21µM* | 17%
CCCCCCCCN1C(=O)[C@H](CC(=O)NCCCN2CCCC2=O)C[C@@]2(C(=O)OC)CC(C)(C)CC=C12 | i | · | -25 | i | ·
O=C(NCC12CC3CC(CC(C3)C1)C2)c1cc2n(n1)C(C(F)(F)F)CC(c1ccco1)N2 (stereo not drawn) | i | ? | -87* | i | ?
